The campaign covered roughly 13,000 compounds. About 3,200 (25%) showed an effect of 50% or more. This is one part of the list.
test system: P. falciparum stage V gametocytes; design: BacTiter-Glo ATP luminescence viability of purified stage V gametocytes in 384-well plates, per cent inhibition versus DMSO; details: 48 h, 5 µM; inhibitor

Row | SMILES | % Inhibition
1 | CCCCCc1cnc2nc(N)nc(N)c2c1C [TCMDC-137717] | 7.113%
2 | CC(O)C1CCCCN1C(=O)c1cccc(-c2cccc(-c3nc4ccccc4[nH]3)c2)c1 (centres unmarked) [TCMDC-132313] | 8.745%
3 | CC(C)(C)N1CCC(N(Cc2ccc(-c3ccc(C(F)(F)F)cc3)cc2)C(=O)Cn2c(CCc3cccc(F)c3F)nc(=O)c3cccnc32)CC1 [TCMDC-136050] | 107.4%
4 | COc1ccc(CNCCCCCCCNCc2ccc(Cl)c(Cl)c2)cc1Cl [TCMDC-140366] | 13.21%
5 | COc1ccc2c(c1)[nH]c1c(C=Cc3ccccc3)nccc12 [TCMDC-125877] | -0.575%
6 | O=C(/C=C/c1ccc(Cl)c(Cl)c1)N1CCN(C(=O)Nc2ccc(F)c(Cl)c2)CC1 [TCMDC-135942] | -48.62%
7 | O=C(Nc1cccc(OCCN2CCCC2)c1)Nc1ccc(Cl)c(Cl)c1 [TCMDC-139540] | 28.24%
8 | COc1ccc2nc(-c3ccc(C(=O)NCCCN4CCN(c5cc(Cl)ccc5OC)CC4)cc3)[nH]c2c1 [TCMDC-140024] | -1.879%
9 | O=C(Nc1cccnc1)c1cc(-c2cccnc2)nc2ccc(Br)cc12 [TCMDC-125212] | 10.18%
10 | COc1ccc2ccccc2c1CCCCN1CCN(CC(c2ccc(F)cc2)N2CCN(C3CCCC3)CC2)CC1 (centres unmarked) [TCMDC-135865] | -18.03%
11 | CCCCCCCNc1cc(C)nc2ccc(OC)cc12.Cl [TCMDC-137622] | 19.17%
12 | CC(C)(C)c1ccc(CNC(=O)/C=C/c2ccc(-c3nc4ccc(C(C)(C)C)cc4[nH]3)cc2)cc1 [TCMDC-140459] | 15.07%
13 | O=C(Nc1ccccc1)c1ccc(N2CCC(COc3cccc(C(F)(F)F)c3)CC2)nc1 [TCMDC-134507] | -9.482%
14 | COc1cccc(Nc2nccc(NCC(O)c3cccc(C(F)(F)F)c3)n2)c1 (centres unmarked) [TCMDC-136584] | 27.05%
15 | c1ccc2c3c([nH]c2c1)C(c1ccc2c(c1)CCO2)N(c1ncnc(N2CCN(CCCN4CCOCC4)CC2)n1)CC3 (centres unmarked) [TCMDC-138517] | 42.57%
16 | COc1ccc(-c2nc(NCc3ccccc3)c3cc(OC)c(OC)cc3n2)cc1 [TCMDC-132018] | 17.4%
17 | O=C(CNCC1CCCCC1)Nc1cc(C(F)(F)F)ccc1Cl [TCMDC-124505] | 6.087%
18 | CCOc1ccc(S(=O)(=O)N(C)c2ccc(OCC(=O)Nc3nccs3)cc2)cc1 [TCMDC-123622] | 21.93%
19 | Cc1cc(CNCCCCCCNCc2ccc(-c3ccccc3)cc2)ccc1O [TCMDC-140412] | 99.09%
20 | O=C(NCCCCN1CCC(c2ccc3c(c2OCC2CC2)CCCC3)CC1)c1ccc(NC(=O)c2ccc(Cl)cc2)cc1 [TCMDC-138584] | 71.88%
21 | CC(C)(C)c1ccc(CN2CCC(CNC(=O)c3cc(-c4ccccc4)nc4ccccc34)CC2)cc1 [TCMDC-139154] | 75.79%

Row | SMILES | % Inhibition
22 | O=C(/C=C/c1ccc(Cl)c(Cl)c1)NCCCCCN1CCC(c2c[nH]c3cc(O)ccc23)CC1 [TCMDC-139282] | 10.47%
23 | c1ccc(CN2CCCN(c3ccc4c(c3)CCN(Cc3ccc(-c5ncc[nH]5)cc3)CC4)CC2)cc1 [TCMDC-136549] | 6.085%
24 | CC(C)c1ncc(-c2ccncc2)c(C2CCC(CNC(=O)c3ccncc3)CC2)n1 (centres unmarked) [TCMDC-124824] | 1.29%
25 | CN1CCN(c2cc(NC(=O)Nc3ccc(-c4ccncc4)c(Cl)c3)ccc2Br)CC1 [TCMDC-139221] | 36.17%
26 | C/C=C1\CN2CC[C@H]1C[C@H]2[C@H](O)c1ccnc2ccc(O)cc12 [TCMDC-138272] | 3.79%
27 | O=C(O)C(F)(F)F.c1cc(-c2ccc(CNCCCn3ccnc3)cc2)cc(-c2nc3ccccc3[nH]2)c1 [TCMDC-132541] | 99.24%
28 | COc1ccccc1CCNc1nc(C)cc(N[C@@H](Cc2ccccc2)C(=O)Nc2ccccc2)n1 [TCMDC-134804] | 36.98%
29 | N#Cc1cc([N+](=O)[O-])ccc1-n1nc(-c2cccc(Cl)c2)n(Cc2ccco2)c1=S [TCMDC-134717] | 102.9%
30 | Oc1ccc(Cl)cc1CN1CCCC(COC(c2ccc(F)cc2)c2ccc(F)cc2)C1 (centres unmarked) [TCMDC-136034] | 8.672%
31 | COc1ccccc1Nc1nc(C)cc(NCc2ccc(-c3c(C)noc3C)cc2)n1 [TCMDC-133453] | 12.57%
32 | O=[N+]([O-])c1ccc(/C=N/Nc2cc(-c3ccccc3)nc3ccccc23)o1 [TCMDC-142051] | 34.86%
33 | Cc1cccc2nc(-c3ccc(-c4ccc(NC(=O)NCc5ccccc5)cc4)s3)[nH]c12 [TCMDC-133156] | 6.679%
34 | CN(C)CCN(C)C(=O)c1cc(-c2ccncc2)c(-c2ccc(Cl)c(O)c2)o1 [TCMDC-141393] | -25.23%
35 | CC(C)c1ccc(NC(=O)NCCCC2CCCN(CCCCCNC(=O)/C=C/c3ccc(Cl)c(Cl)c3)C2)cc1 (stereo not drawn) [TCMDC-139515] | 38.89%
36 | Cc1ccc(NC(=O)Cc2noc(CC3CCCN3C(=O)N[C@@H](C)c3ccccc3)n2)cc1 (some centres unmarked) [TCMDC-134994] | 0.878%
37 | CC(C)CC(NC(=O)c1cccc(OCCN2CCOCC2)c1)C(=O)NC(/C=N/NC(=O)c1ccccc1)CCc1ccccc1 (centres unmarked) [TCMDC-135464] | 15.6%
38 | CCC(=O)OC(CCN(CC)CC)(c1ccccc1)c1ccccc1 [TCMDC-131415] | 15.82%
39 | O=C(NC1CCCCC1)N(Cc1ccc(-c2cccc(CNCc3ccc4c(c3)OCO4)c2)cc1)C1CCN(Cc2ccccc2)CC1 [TCMDC-140640] | 55.3%
40 | Cc1cc(C(=O)CN2C(=O)NC3(CCCc4ccccc43)C2=O)c(C)n1Cc1ccco1 (stereo not drawn) [TCMDC-124502] | 2.781%
41 | N#CCCN1CCN(Cc2cccc(-c3ccc(-c4nc5ccc(C(F)(F)F)cc5[nH]4)cc3)c2)CC1 [TCMDC-133844] | -10.1%
42 | CCCNCc1ccc(-c2ccc(CN(CCOC)C(=O)c3cscn3)cc2)nc1 [TCMDC-141525] | 101.5%

Row | SMILES | % Inhibition
43 | O=C(c1ccc([N+](=O)[O-])o1)N1CCN(c2nc3c(Cl)cccc3s2)CC1 [TCMDC-124316] | 86.16%
44 | COc1ccc(CNc2nc(Nc3cccc(C#N)c3)nc(Nc3cccc(C#N)c3)n2)cc1Cl [TCMDC-138547] | 52.56%
45 | Cc1cc(NC(=O)c2cccs2)ccc1OC1CCN(Cc2ccccc2)C1 (stereo not drawn) [TCMDC-133968] | -2.762%
46 | O=C(NCCc1ccc(Cl)c(Cl)c1)[C@@H]1CCCN1C(=O)c1ccc(O)c(-c2cccc(C(F)(F)F)c2)c1 [TCMDC-140822] | 3.039%
47 | CCOC(=O)c1cccc(NC(=O)Nc2cc(C)nc3ccccc23)c1 [TCMDC-138957] | -2.163%
48 | CCOC(=O)/C(=N\OC(C)(C)C(=O)NCc1ccc(O)c(O)c1)c1csc(NC(c2ccccc2)(c2ccccc2)c2ccccc2)n1 [TCMDC-132099] | -13.25%
49 | Cc1cc(NCCCCCCCCNc2cc(C)nc3ccccc23)c2ccccc2n1 [TCMDC-137746] | 113.6%
50 | CC[C@H](C)CNC(=O)c1ccnc(-c2cccc(CN(C)C3CCN(C)CC3)c2)c1 [TCMDC-134243] | -9.422%
51 | Clc1cc(Cl)c2c(c1)C(NCCCNc1nc3ccccc3[nH]1)CCO2 (centres unmarked) [TCMDC-139802] | -25.37%
52 | COc1cccc(CN2CCC(N3CCc4cc(NC(=O)c5cc(C)on5)ccc43)C2)c1OC (stereo not drawn) [TCMDC-135077] | 7.17%
53 | COc1ccc2nccc([C@@H](O)CN3CCC(NCc4cc5c(Cl)cc(Cl)cc5[nH]4)CC3)c2c1 [TCMDC-140649] | 102.2%
54 | CNC(=O)c1cnc(Nc2ccc(N3CCOCC3)cc2)nc1Nc1cccc(O)c1 [TCMDC-141385] | -8.649%
55 | CN(C)C(=O)c1ccc(CN(Cc2ccc(OC(C)(C)C)cc2)Cc2ccc3c(c2)OCCO3)cc1 [TCMDC-136615] | 62.57%
56 | CCCOc1ccccc1-c1nc2[nH]c3c(c2c(=O)[nH]1)CCN(C)C3 [TCMDC-138173] | 5.306%
57 | COc1ccc(NC(=O)C2c3ccccc3C(=O)N(C3CCCC3)C2c2cccs2)cc1 (stereo not drawn) [TCMDC-125287] | 90.81%
58 | COc1cc2c(cc1NC(=O)CN1CCN(C(=O)c3ccco3)CC1)oc1ccccc12 [TCMDC-123712] | 37.25%
59 | COc1cc(Nc2ccnc3cc(-c4ccccn4)ccc23)cc(OC)c1OC [TCMDC-138203] | 0.8769%
60 | CCN(CC)S(=O)(=O)c1ccc(C=CC(=O)Nc2cc(Cl)ccc2N2CCOCC2)cc1 [TCMDC-125117] | 28.22%
61 | Cc1ccc2nc(-c3ccc(C=CC(=O)NCc4ccc(Cl)c(Cl)c4)cc3)[nH]c2c1 [TCMDC-140402] | -29.51%
62 | COc1ccc2nccc([C@@H](O)CN3CCC(NCCc4c[nH]c5ccccc45)CC3)c2c1 [TCMDC-140938] | 7.162%

Reference: publication PMC4552634, “A New Set of Chemical Starting Points with Plasmodium falciparum Transmission-Blocking Potential for Antimalarial Drug Discovery” (PLoS ONE, 2015)
